Experimental findings from PubChem BioAssay (NCATS) are described below.

Values joined by “and” are separate entries in the source; they are usually repeats but may differ in a detail not shown here. Equal entries are not always repeated. Inconclusive results are not listed. Some structures have more than one record in an assay (separate samples or runs), and their calls can disagree. Active and inactive are the calls of the source. Unless noted, calls follow the shape of the dose curve; as a rule, active = well fitted curve in the direction sought with a large enough effect; inconclusive = small, poorly fitted or top-dose-only effect, or another doubt; inactive = no such curve, though single readings can be large; an effect the other way counts as inactive or inconclusive.

A short description of test [1]: Cell Viability - Jurkat (AID 426;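 active = dose-dependent loss of cell ATP signal giving a full or clear fitted curve, ranked by lower potency value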;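 also: potency is read from the fitted curve at half-maximal effect; cells exposed to compound for 40 hours at 37 °C before ATP read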). The note with it: qHTS. Summed up: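 Seed 5000 Jurkat E6-1 cells/well; add compound; incubate 40 hr at 37 °C; add CellTiter-Glo; wait 20 min at room temperature; read luminescence. Fit concentration-response with Hill equation for AC50.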
A short description of test [2]: Cellular Toxicity (caspase-3) SK-N-SH (AID 661).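 Also: 0% = DMSO basal and 100% = 10 µM staurosporine.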 The note with it: SK-N-SH caspase-3 activation, qHTS, DMSO as zero, staurosporine as full; series mostly up to 91.7 µM. In outline:
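Caspase 3/7 activation is measured as a luminescence increase from aminoluciferin released by substrate cleavage in SK-N-SH cells after 16 hr compound treatment; values are AC50 from concentration-response curves.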
In general terms: In qHTS, concentration-response curves come from the screen itself.

Test [3] has as its target Cytochrome P450 3A4 (Homo sapiens) (UniProt P08684). Briefly: qHTS Assay for Inhibitors and Substrates of Cytochrome P450 3A4 (AID 884). Also: % is scaled to controls: 0 for no effect and ±100 for the full control effect; nearly all actives have a fitted effect of over 50% in size. The note with it: recombinant CYP3A4, Luciferin-PPXE luminescence; series mostly up to 57.1 µM. Summed up:
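20 nM human CYP3A4 with 25 uM Luciferin-PPXE (at KM) in 200 mM KPO4, preincubated 10 min with compound; NADPH regeneration started a 60 min RT reaction. Luciferin detected by luminescence, normalized to 57 uM ketoconazole as full inhibition.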

A short description of test [4]: Cell Viability - LYMP1-003 - Assay at 24 hr (AID 963).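 Also: plate controls were DMSO only for no effect and tetraoctylammonium bromide positive control for full effect.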 To be noted: LYMP1-003 lymphoblastoid cell viability; series mostly up to 92.2 µM. Summed up:
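Acute toxicity in LYMP1-003 lymphoblastoid cells: 24 hr compound treatment at 37 C, ATP measured with CellTiter-Glo after 30 min at room temperature. AC50 derived by fitting the Hill equation to qHTS titrations.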

Test [5] can be described thus: qHTS assay for small molecule antagonists of peroxisome proliferator-activated receptor delta signaling (AID 588535; active = well fitted inhibition curve with a large enough effect in the signal ratio, with a control signal flat, not every such curve was filed as active; the % refers to the signal ratio;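 as to max response: cells co-treated with a PPAR-delta agonist as stimulator during compound exposure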). To be noted: HEK293T PPARd-UAS-bla, beta-lactamase FRET ratio, 18 h; 460 nm channel. Summed up:
(§1)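 Cell-based beta-lactamase assay in antagonist mode: 4000 HEK293T PPAR-delta-UAS-bla cells per well, 5 hr preincubation then 18 hr compound incubation at 37 C. IC50 obtained by Hill equation fitting.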

The target in test [6] is Peroxisome proliferator-activated receptor delta (Homo sapiens) (UniProt Q03181). The test is described as above. To be noted: HEK293T PPARd-UAS-bla, beta-lactamase FRET ratio, 18 h; series mostly up to 76.7 µM. In outline:
as §1

Test [7] deals with Peroxisome proliferator-activated receptor gamma (Homo sapiens) (UniProt P37231). Briefly: qHTS assay for small molecule agonists of peroxisome proliferator-activated receptor gamma signaling (AID 588536; active = well fitted curve in the direction sought with a large enough effect in the signal ratio, with a control signal flat, not every such curve was filed as active; the % refers to the signal ratio;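 also: 0% = DMSO basal wells and 100% = rosiglitazone at 2 µM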). To be noted: HEK293 PPARg-UAS-bla, beta-lactamase ratio, 16 h, percent of rosiglitazone response, DMSO as zero; series mostly up to 76.7 µM. In outline: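 GeneBLAzer PPAR-gamma-UAS-bla HEK293 cells in 1% charcoal/dextran-treated FBS medium were treated 16 h at 37 C with compounds. Beta-lactamase activity was read by CCF4 ratio (460/530 nm). Response was normalized to 2 uM rosiglitazone (100%) and DMSO, then Hill-fitted for EC50 and efficacy.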

Test [8] concerns the target Vitamin D3 receptor (Homo sapiens) (UniProt P11473). As to the kind of experiment: qHTS assay for small molecule antagonists of vitamin D receptor signaling (AID 588541; calls by dose curve;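 also: receptor activated by calcitriol during compound treatment; % is scaled to controls: 0 for no effect and ±100 for the full control effect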). To be noted: HEK293T VDR-UAS-bla, beta-lactamase ratio, antagonist mode; series mostly up to 76.7 µM. In outline: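 Antagonist-mode beta-lactamase reporter assay: HEK293T VDR-UAS-bla cells were exposed to titrated compound alongside 1-alpha,25-dihydroxyvitamin D3 at 3 nM final for 16 h. Values were normalized to the 50 nM agonist control and DMSO basal, with IC50 and efficacy from Hill equation fits.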

The target is the same in test [9]. As to the kind of experiment: qHTS assay for small molecule agonists of vitamin D receptor signaling (AID 588543; calls by dose curve;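 also: 0% = DMSO basal and 100% = reference agonist control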). To be noted: HEK293T VDR-UAS-bla, beta-lactamase ratio, 16 h; series mostly up to 76.8 µM. In outline:
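Reporter cells (HEK293T, VDR-UAS-bla) were seeded in medium with 2% charcoal-stripped serum and incubated 5 h, then compounds in concentration series were added for 16 h at 37 °C. Stimulation was scaled between DMSO basal and 50 nM 1α,25-dihydroxyvitamin D3.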

Test [10] deals with Thyroid hormone receptor beta (Homo sapiens) (UniProt P10828). Briefly: qHTS assay for small molecule agonists of thyroid hormone receptor beta signaling (AID 588545; calls by dose curve;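 also: 0% = DMSO only and 100% = 10 nM T3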). The note with it: TR-UAS-bla GripTite HEK 293, beta-lactamase ratio, agonist mode, 18 h; series mostly up to 76.7 µM. In outline:
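TR-UAS-bla-GripTite HEK 293 cells in medium with 2% charcoal/dextran FBS, 0.1 mM NEAA and 1 mM sodium pyruvate were treated with titrated compounds for 18 hrs at 37 C. Beta-lactamase reporter was read with CCF4 dye (ex 405, em 460/530 nm); EC50 from Hill fits.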

The target in test [11] is Voltage-gated inwardly rectifying potassium channel KCNH2 (Homo sapiens) (UniProt Q12809). Briefly: qHTS Assay for Small Molecule Inhibitors of the Human hERG Channel Activity (AID 588834).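 Also: top concentration of the series differs between compounds; % is scaled to controls: 0 for no effect and ±100 for the full control effect; lower thallium flux fluorescence means stronger hERG block; nearly all actives have a fitted effect of over 50% in size.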 The note with it: U2OS BacMam hERG, FluxOR thallium flux fluorescence; series mostly up to 92.2 µM. Summed up:
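hERG-BacMam U2OS, 2000 cells/well; 0.7X FluxOR loading 1 hr RT dark; cpd ~10 min 37 °C; stim buffer; FDSS fluorescence 2 min @ 1 s; AC50 Hill fit.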

A short description of test [12]: qHTS assay for small molecule agonists of the antioxidant response element (ARE) signaling pathway (AID 651741; active = well fitted activation curve with a large enough effect in the signal ratio; the % refers to the signal ratio; also: potency is read from the fitted curve at half-maximal effect; as to activation: % of control where 0% means no effect). The note with it: HepG2 ARE-bla reporter, beta-lactamase FRET ratio, 16 h; series mostly up to 96 µM. Summed up: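 Seeding 2,000 ARE-bla HepG2 cells per well preceded a 5 h incubation at 37 C/5% CO2 and a 16 h compound exposure at 37 C. Beta-lactamase reporter activity was then quantified by fluorescence after 2 h with LiveBLAzer B/G FRET substrate.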

A short description of test [13]: qHTS assay for small molecule activators of the p53 signaling pathway (AID 651743; active = well fitted activation curve with a large enough effect in the signal ratio, not every such curve was filed as active; the % refers to the signal ratio; also: potency is read from the fitted curve at half-maximal effect; as to activation: % of control where 0% means no effect). The note with it: HCT-116 p53RE-bla, beta-lactamase FRET ratio, 16 h; activation: stronger effect = higher value. Summed up: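 Screen for p53 pathway agonists uses stably transfected p53RE-bla HCT-116 cells, 4,000 per well, treated 16 h at 37 C with compounds in DMSO.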
Test [14] is described as follows: qHTS assay for small molecule disruptors of the mitochondrial membrane potential - 1 hr assay (AID 651754; calls by dose curve; also: nearly all actives have a fitted effect of over 35% in size; also: potency is read from the fitted curve at half-maximal effect). To be noted: series mostly up to 92.2 µM. Summed up:
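Steps: seed HepG2 cells and let attach overnight; pin-transfer compound or vehicle; incubate 1 hr at 37C; add Mito-MPS dye for 30 min; read two-channel fluorescence for monomer and aggregate forms.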

For test [15], the target named is Tumor necrosis factor (Homo sapiens) (UniProt P01375). As to the kind of experiment: qHTS assay to identify small molecules that stimulate Tumor Necrosis Factor-alpha (TNF-alpha) secretion (AID 651757; active = well fitted curve in the direction sought with a large enough effect in the signal ratio; the % refers to the signal ratio; also: 0% is about no effect). The note with it: Human cells, HTRF 665/615 ratio; series mostly up to 92.2 µM. In outline: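 Secreted TNF-alpha from compound-treated THP-1 cells (17 hrs, 37 C) was quantified with a homogeneous time-resolved fluorescence antibody assay.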

Test [16] can be described thus: Cell Viability - NIH 3T3 (AID 541).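 Also: cells exposed to compound for 40 hours; plate controls were DMSO alone for no effect and tamoxifen positive control for full effect; nearly all actives have a fitted effect of over 25% in size.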 To be noted: NIH 3T3 cell viability, qHTS; activity change, negative = cytotoxicity: at 92.2 µM (top of the series). In outline:
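AC50 values reflect concentration-dependent loss of intracellular ATP in NIH 3T3 cells after 40 hr treatment in complete culture medium, quantified by luciferase-based luminescence.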

The nature of test [17]: MultiTox-Fluor Cytotoxicity Assay - LYMP1-002 - Dead Cells (AID 960).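 Also: 0% = DMSO and 100% = tetraoctylammonium bromide; nearly all actives have a fitted effect of over 60% in size.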 The note with it: LYMP1-002 lymphoblastoid cells, dead-cell protease fluorescence; series mostly up to 46.1 µM. In outline:
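Acute cytotoxicity in a human lymphoblastoid line is scored as rising dead-cell protease signal after 16 hr exposure at 37 C, measured fluorometrically (485/520).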

Test [18] can be described thus: qHTS assay for small molecule activators of the human pregnane X receptor (PXR) signaling pathway (AID 720659; call rule not given here; also: 0% is about no effect). The note with it: DPX-2 HepG2 CYP3A4-luciferase, 24 h; series mostly up to 92.3 µM.
Test [19] concerns the target Nuclear receptor ROR-gamma (Homo sapiens) (UniProt P51449). Briefly: qHTS assay for small molecule antagonists of the retinoid-related orphan receptor gamma (ROR-gamma) signaling pathway (AID 651802). Also: nearly all actives have a fitted effect of over 60% in size. Also: potency is read from the fitted curve at half-maximal effect. The note with it: ROR-gamma antagonist cell reporter assay; series mostly up to 92.2 µM. Summed up: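 Antagonism is scored as a fall in luminescence from a RORE-luciferase reporter in CHO cells expressing ROR under a TET-inducible promoter, measured 16hr after doxycycline induction in the presence of compound.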

The nature of test [20]: Cell Viability - LYMP2-013 (AID 970).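 Also: cells exposed to compound for 24 h at 37 °C; 0% = DMSO only and full inhibition = tetraoctylammonium bromide control; nearly all actives have a fitted effect of over 55% in size.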 To be noted: LYMP2-013 lymphoblastoid cells viability; series mostly up to 92.2 µM. In outline:
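Acute toxicity was measured in human lymphoblastoid cells (2500/well) exposed to compound titrations for 24 hr, with ATP luminescence (CellTiter-Glo) as read-out and AC50 fitted by Hill equation.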

Thyroid hormone receptor beta (Homo sapiens), sequence (P10828 whole entry, looked up): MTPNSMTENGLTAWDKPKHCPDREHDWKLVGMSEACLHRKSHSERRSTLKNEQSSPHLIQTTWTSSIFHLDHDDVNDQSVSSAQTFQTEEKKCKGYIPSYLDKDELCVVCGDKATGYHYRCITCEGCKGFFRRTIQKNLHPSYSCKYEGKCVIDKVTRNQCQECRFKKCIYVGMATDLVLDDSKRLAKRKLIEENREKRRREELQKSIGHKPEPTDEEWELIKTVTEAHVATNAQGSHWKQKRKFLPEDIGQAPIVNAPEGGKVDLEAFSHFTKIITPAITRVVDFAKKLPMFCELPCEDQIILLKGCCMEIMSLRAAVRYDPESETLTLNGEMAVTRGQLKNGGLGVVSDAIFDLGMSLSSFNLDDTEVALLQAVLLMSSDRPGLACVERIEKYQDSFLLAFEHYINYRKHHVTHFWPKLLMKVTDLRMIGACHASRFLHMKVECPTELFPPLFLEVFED
Cytochrome P450 3A4 (Homo sapiens), sequence (P08684 whole entry, looked up): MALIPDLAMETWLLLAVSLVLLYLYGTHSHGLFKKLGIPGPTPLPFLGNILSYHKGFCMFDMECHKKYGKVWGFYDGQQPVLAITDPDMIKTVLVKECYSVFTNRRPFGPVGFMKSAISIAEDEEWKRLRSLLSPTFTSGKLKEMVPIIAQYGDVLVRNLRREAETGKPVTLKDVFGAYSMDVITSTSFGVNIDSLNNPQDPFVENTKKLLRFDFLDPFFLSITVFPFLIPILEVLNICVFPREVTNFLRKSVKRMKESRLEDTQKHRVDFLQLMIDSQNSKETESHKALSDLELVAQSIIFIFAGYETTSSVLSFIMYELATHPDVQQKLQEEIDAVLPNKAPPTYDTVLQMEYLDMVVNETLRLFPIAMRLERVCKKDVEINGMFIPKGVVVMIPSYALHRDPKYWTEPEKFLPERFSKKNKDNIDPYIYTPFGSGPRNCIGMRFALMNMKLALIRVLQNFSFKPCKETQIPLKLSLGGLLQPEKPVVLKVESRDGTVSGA
Peroxisome proliferator-activated receptor delta (Homo sapiens), sequence (Q03181 whole entry, looked up): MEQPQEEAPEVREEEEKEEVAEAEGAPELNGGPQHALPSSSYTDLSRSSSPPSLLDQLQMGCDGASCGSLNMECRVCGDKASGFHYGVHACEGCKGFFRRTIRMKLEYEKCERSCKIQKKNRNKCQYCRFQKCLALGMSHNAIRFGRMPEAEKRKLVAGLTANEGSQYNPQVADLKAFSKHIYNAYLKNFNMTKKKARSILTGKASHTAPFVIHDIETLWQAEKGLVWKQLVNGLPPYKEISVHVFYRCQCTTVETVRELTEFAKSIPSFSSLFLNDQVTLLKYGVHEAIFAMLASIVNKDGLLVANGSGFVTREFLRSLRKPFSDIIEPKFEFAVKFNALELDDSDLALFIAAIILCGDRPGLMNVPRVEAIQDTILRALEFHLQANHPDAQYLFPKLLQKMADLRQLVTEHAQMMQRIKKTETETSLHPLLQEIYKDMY
Nuclear receptor ROR-gamma (Homo sapiens), sequence (P51449 whole entry, looked up): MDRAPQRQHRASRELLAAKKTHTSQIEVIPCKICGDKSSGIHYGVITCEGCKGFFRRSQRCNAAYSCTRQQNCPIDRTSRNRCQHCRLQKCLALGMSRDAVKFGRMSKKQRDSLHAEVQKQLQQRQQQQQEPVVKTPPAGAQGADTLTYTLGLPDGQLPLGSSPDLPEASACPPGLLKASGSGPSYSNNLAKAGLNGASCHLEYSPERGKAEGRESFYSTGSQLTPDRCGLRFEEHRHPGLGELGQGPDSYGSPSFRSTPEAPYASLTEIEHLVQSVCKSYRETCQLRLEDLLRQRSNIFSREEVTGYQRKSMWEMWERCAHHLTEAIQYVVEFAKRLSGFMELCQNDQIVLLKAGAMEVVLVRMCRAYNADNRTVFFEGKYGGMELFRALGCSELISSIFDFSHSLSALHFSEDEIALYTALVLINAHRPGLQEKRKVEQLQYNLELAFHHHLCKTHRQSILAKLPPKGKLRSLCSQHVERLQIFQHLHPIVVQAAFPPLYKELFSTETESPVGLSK
Vitamin D3 receptor (Homo sapiens), sequence (P11473 whole entry, looked up): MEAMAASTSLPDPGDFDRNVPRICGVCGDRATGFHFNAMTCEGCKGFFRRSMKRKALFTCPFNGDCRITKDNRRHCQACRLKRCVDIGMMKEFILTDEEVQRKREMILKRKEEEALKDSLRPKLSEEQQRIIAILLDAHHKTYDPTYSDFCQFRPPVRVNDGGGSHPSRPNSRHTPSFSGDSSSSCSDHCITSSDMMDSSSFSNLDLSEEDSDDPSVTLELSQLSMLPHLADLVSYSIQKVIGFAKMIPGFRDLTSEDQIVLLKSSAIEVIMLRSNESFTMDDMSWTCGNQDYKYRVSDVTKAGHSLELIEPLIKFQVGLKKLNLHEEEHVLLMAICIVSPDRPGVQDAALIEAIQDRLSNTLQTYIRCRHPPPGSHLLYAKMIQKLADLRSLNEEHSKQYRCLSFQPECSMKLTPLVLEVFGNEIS
Voltage-gated inwardly rectifying potassium channel KCNH2 (Homo sapiens), sequence (Q12809 whole entry, looked up): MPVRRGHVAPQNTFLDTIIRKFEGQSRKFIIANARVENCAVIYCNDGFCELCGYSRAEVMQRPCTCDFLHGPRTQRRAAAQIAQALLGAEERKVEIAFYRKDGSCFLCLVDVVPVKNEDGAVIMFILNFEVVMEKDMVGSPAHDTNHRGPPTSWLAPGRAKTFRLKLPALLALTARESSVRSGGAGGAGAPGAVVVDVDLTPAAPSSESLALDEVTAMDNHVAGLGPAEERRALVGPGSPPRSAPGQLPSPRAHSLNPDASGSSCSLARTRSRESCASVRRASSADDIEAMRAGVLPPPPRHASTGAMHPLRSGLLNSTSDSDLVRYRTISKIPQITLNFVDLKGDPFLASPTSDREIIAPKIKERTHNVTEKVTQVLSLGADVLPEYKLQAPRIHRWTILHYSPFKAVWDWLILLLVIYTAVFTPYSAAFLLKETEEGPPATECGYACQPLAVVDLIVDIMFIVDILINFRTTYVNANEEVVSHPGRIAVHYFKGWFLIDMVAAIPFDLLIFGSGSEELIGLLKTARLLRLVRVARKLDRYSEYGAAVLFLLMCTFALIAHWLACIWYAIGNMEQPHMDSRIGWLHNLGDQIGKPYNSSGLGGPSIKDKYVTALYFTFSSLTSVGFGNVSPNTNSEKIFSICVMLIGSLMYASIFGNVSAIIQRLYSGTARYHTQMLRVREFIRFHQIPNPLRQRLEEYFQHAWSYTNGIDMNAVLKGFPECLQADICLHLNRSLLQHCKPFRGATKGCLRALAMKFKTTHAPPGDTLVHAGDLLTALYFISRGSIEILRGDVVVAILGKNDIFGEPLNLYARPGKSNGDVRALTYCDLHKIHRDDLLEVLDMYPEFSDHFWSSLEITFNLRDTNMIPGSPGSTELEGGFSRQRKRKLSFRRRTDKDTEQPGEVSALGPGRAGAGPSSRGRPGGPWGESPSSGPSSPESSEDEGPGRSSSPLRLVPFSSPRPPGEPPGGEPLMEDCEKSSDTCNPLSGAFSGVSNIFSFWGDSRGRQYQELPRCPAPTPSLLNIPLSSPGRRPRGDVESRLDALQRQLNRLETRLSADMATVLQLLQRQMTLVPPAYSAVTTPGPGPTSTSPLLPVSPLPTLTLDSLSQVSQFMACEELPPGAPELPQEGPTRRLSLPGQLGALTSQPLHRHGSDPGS
Tumor necrosis factor (Homo sapiens), sequence (P01375 whole entry, looked up): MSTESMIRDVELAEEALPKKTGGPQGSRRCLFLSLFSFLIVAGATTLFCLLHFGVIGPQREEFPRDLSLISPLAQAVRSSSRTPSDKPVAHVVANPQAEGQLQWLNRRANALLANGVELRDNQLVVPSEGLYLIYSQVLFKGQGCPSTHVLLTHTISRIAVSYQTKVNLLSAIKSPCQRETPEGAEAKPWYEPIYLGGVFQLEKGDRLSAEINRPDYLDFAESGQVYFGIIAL
Peroxisome proliferator-activated receptor gamma (Homo sapiens), sequence (P37231 whole entry, looked up): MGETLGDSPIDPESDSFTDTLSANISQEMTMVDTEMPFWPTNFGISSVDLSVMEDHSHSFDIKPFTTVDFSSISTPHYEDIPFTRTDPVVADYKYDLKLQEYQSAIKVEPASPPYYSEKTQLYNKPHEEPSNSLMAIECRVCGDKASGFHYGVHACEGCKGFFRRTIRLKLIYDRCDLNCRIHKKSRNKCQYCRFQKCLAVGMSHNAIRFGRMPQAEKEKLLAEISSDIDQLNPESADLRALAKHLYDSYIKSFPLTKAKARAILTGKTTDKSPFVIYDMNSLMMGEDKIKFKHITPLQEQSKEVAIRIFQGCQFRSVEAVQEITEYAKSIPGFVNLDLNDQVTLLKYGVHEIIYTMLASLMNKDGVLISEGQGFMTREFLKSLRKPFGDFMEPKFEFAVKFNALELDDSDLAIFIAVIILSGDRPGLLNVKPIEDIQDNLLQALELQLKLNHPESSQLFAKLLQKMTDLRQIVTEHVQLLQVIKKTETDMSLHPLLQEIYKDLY

Regarding `OCC(CBr)(CBr)CBr`, in test [1], the Potency is > 92 µM (inactive). The compound was classed as inactive in [2], in test [6] and in [7]. For the same compound, the Potency result in test [3], in [4], in test [8], in [9], in test [10] and in test [11] was “inactive” each time. Besides, the Potency entry in test [12], in [14] and in test [15] was “inactive” in each case. In [5], the max response came out at 9.08%. Further, in [13], the activation is 0.524% (inactive).

`CCCCC(CC)COC(=O)COc1ccc(Cl)cc1Cl` (centres undefined): the Potency in test [1] was > 92 µM (inactive). In [16], the activity change, negative = cytotoxicity is 0.559% (inactive). For the same compound, the Potency entry in test [3], in [17], in [8], in test [9], in test [10] and in [11] was “inactive” in each case. Moreover, the Potency entry in test [14] and in [15] was “inactive” each time. In addition, the outcome in test [7] and in [18] was inactive. In addition, the activation in test [13] was -1.29% (inactive) and -1.26% (inactive).

As for `COc1ccc(C)cc1N`, the Potency in test [1] was > 92 µM (inactive). For the same compound, the Potency entry in test [17], in [4], in [8], in test [9], in [11] and in [12] was “inactive” each time. Moreover, the Potency entry in test [14], in test [15] and in test [19] was “inactive” in each case. In test [5], the max response stood at 4.23%. Further, the outcome in test [6], in test [7] and in test [18] was inactive. Moreover, in test [13], the activation is -5.11% (inactive).

As for `Oc1c(Cl)cc(Cl)c(Cl)c1Cl`, the Potency is 57 µM (active) in [1]; 33.5 µM (active) in test [12]; 44.7 µM (active) in test [13]; 42.2 µM (active) in test [14]; 33.5 µM (active) in test [19]. In addition, in test [16], the activity change, negative = cytotoxicity was -2.17% (inactive). The outcome in [2], in test [6] and in test [7] was inactive. In addition, the Potency result in test [3], in test [8], in test [9], in test [10], in test [11] and in test [15] was “inactive” each time. For the same compound, the max response in test [5] was found to be 22.5%. For the same compound, the activation in [13] was 2.74% (inactive).

For the compound `CN(C)c1ccc(Cc2ccc(N(C)C)cc2)cc1`, the Potency in [1] was > 92 µM (inactive). Moreover, in [16], the activity change, negative = cytotoxicity was -18.8% (inactive). Further, the call in [2], in [6] and in test [7] was inactive. Moreover, the Potency entry in [17], in test [4], in [20], in test [8], in test [9] and in test [10] was “inactive” each time. The max response in test [5] was 11.4% and 3.82%. In addition, the activation in [13] was 6.8% (inactive) and -1.08% (inactive).

`C/C(Cl)=C/CCl`: the Potency in test [1] is > 92 µM (inactive). In addition, in test [16], the activity change, negative = cytotoxicity is -23.5% (inactive). Besides, the call in test [2], in [6], in test [7] and in test [18] was inactive. The Potency entry in test [3], in test [4], in test [20], in test [10], in [11] and in test [14] was “inactive” each time. For the same compound, the Potency result in [15] and in test [19] was “inactive” in each case. Also, the max response in [5] is 5.39%. In addition, the activation in test [13] was -4.9% (inactive).

Turning to `Cc1ccc(C(=O)O)cc1[N+](=O)[O-]`, the Potency in test [1] was > 92 µM (inactive). The activity change, negative = cytotoxicity in [16] was -13.4% (inactive). Further, the result in test [2], in [7] and in test [18] was inactive. The Potency result in [3], in test [17], in test [4], in test [20], in [8] and in test [9] was “inactive” throughout. In addition, the Potency entry in [11], in test [14] and in [15] was “inactive” in each case.

Take `c1ccc(COCc2ccccc2)cc1`: the Potency in test [1] was > 92 µM (inactive). The activity change, negative = cytotoxicity in test [16] was -5.87% (inactive). Further, the outcome in test [2] and in test [7] was inactive. For the same compound, the Potency result in [3], in test [17], in test [20], in test [8], in [9] and in [10] was “inactive” each time. In addition, the Potency result in test [11], in test [12], in [14], in [15] and in test [19] was “inactive” throughout. Further, the activation in test [13] is -1.51% (inactive).
